Assay outcomes (PubChem BioAssay)
Shown are actives, neighbours in structure and some others; about 28% of the full set was active somewhere.
CYP2C9 inhib: inhibitors of human CYP2C9 | P11712 | CYP2C9 Supersomes, luciferin-H conversion, luminescence | inhibition, % at 5 µM | 20% of 96,000 active | AID 777;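 active = blocking of liver enzyme CYP2C9 beyond about 50% at 5 µM, limit read from the data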
Target sequence (P11712 whole entry, looked up): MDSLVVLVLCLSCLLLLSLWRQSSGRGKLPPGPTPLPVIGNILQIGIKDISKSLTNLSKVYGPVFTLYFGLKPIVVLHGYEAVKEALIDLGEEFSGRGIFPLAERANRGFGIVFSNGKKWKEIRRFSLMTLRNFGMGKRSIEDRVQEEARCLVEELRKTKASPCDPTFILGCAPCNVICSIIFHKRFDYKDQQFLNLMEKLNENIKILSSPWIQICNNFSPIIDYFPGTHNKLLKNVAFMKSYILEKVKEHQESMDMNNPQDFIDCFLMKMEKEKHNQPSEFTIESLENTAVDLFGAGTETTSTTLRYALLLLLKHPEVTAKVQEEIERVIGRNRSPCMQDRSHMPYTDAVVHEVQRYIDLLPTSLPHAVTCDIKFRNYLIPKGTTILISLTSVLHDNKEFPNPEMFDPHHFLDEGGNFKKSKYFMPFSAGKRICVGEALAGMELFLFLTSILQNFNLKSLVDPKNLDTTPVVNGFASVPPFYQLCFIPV
CYP2C19 activ: cytochrome P450 2C19 (human) activation. recombinant CYP2C19, luciferin-H EGE luminescence; stronger effect = higher value; 0 = fully inhibited enzyme, 1 = untreated enzyme. activation factor at 5 µM. 96,000 tested, under 10 active. AID 1025;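 active = activation factor of at least 2 at 5 µM in the primary screen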;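 note: 0 = wells with 2.5 mM tranylcypromine and 1 = vehicle-only wells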
CYP2C9 act: increases human cytochrome P450 2C9 activity; P11712; recombinant CYP2C9, luciferin-H conversion, luminescence; stronger effect = higher value; factor 1 = untreated enzyme, 0 = blocked; activation factor at 5 µM; 1.4% of 96,000 active; AID 1024;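 active = activation factor of 2 or more for CYP2C9 at a 5 µM dose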;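 note: 0 = sulfaphenazole-blocked wells and 1 = vehicle-only wells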
CD11b adhes enh: enhancers of human CD11b/CD18 binding to fibrinogen | P05107+P11215 | K562 CD11b/CD18 adhesion to fibrinogen, ATPlite luminescence | activation, % at 10 µM | 0.07% of 93,000 active;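 active = 10 µM primary screen giving 50% or more activity, confirmed by 40% or more on retest at that dose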
Mac1 fbg inh: blocks human CD11b/CD18 adhesion to fibrinogen; P05107+P11215; K562 CD11b/CD18 adhesion to fibrinogen, ATPlite luminescence; Mn2+ added to activate the integrin; inhibition, % at 10 µM; 0.54% of 93,000 active;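 active = primary inhibition of 50% or more at 10 µM, then 40% or more on retest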
CYP2C19 inh: inhibitors of human CYP2C19; CYP2C19 Supersomes, luciferin-H EGE luminescence, 30 min; inhibition, % at 5 µM; 21% of 96,000 active;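 active = CYP2C19 inhibition above a set limit at 5 µM in the primary screen, cut at about 50% in these data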;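 note: plate controls were negative control wells for no effect and 2.5 mM tranylcypromine positive control for full effect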
An asterisk follows results filed as active.

CCc1nnc(NC(=O)Cn2nc(-c3ccccc3OC)ccc2=O)s1 was read as CYP2C9 inhib 62.9*, CYP2C19 activ 1.2, CYP2C9 act 0.4, CD11b adhes enh -0.4, Mac1 fbg inh 6.7 and CYP2C19 inh -15.9.
`O=C(Nc1cccc2c1CCCC2)c1ccc(Br)o1` gave CYP2C9 inhib -5.8, CYP2C19 activ 0.8, CYP2C9 act 1.1, CD11b adhes enh -0.4, Mac1 fbg inh 0.4 and CYP2C19 inh 16.0.
`COc1ccc2c(C)cc(SCC(=O)Nc3c(C)n(C)n(-c4ccccc4)c3=O)nc2c1` gave CYP2C9 inhib 11.3, CYP2C19 activ 0.9, CYP2C9 act 0.9, CD11b adhes enh 0.5, Mac1 fbg inh -3.0 and CYP2C19 inh 11.8.
Screening COc1ccc(S(=O)(=O)N2CCC(n3cnc4cc(C(F)(F)F)ccc43)CC2)cc1 returned CYP2C9 inhib 47.0, CYP2C19 activ 0.3, CYP2C9 act 0.5, CD11b adhes enh 3.9, Mac1 fbg inh 4.2 and CYP2C19 inh 74.5*.
For Cc1cccc(C(O)(C(=O)NNc2ccc3ccccc3n2)c2cccc(C)c2)c1 the results were CD11b adhes enh 16.8 and Mac1 fbg inh 7.3.
For Cc1ccc(-c2csc3ncnc(SCC(=O)NCc4ccc5c(c4)OCO5)c23)cc1 the results were CYP2C9 inhib 56.6*, CYP2C19 activ 0.8, CYP2C9 act 0.4 and CYP2C19 inh 22.0.
Cc1ccc(-c2n[nH]c(=S)n2/N=C/C=C\c2ccccc2[N+](=O)[O-])cc1 was read as CYP2C9 inhib 44.7, CYP2C19 activ 0.7, CYP2C9 act 0.6, CD11b adhes enh -1.6, Mac1 fbg inh 1.5 and CYP2C19 inh 28.2.
`OC1(c2cn(Cc3ccccc3)nn2)CCCCC1` gave CYP2C9 inhib -5.0, CYP2C19 activ 0.9, CYP2C9 act 1.1, CD11b adhes enh -2.5, Mac1 fbg inh -9.6 and CYP2C19 inh 10.0.
For Cc1ccnc(NC(=O)c2ccc(COc3ccc(Cl)cc3)o2)c1 the results were CYP2C9 inhib 25.2, CYP2C19 activ 0.9, CYP2C9 act 0.7, CD11b adhes enh 0.8, Mac1 fbg inh 16.6 and CYP2C19 inh 8.0.
O=C(Nc1ccc2snnc2c1)Nc1cccc2ccccc12 was read as CYP2C9 inhib 41.0, CYP2C19 activ 0.6, CYP2C9 act 0.6, CD11b adhes enh -0.8, Mac1 fbg inh 36.4 and CYP2C19 inh 43.0.
`O=C(c1cc(-c2ccc(Cl)cc2Cl)on1)N1CCN(C(=O)c2ccco2)CC1` gave CYP2C9 inhib 26.4, CYP2C19 activ 0.4, CYP2C9 act 0.7, CD11b adhes enh 0.5, Mac1 fbg inh 1.0 and CYP2C19 inh 58.5*.
`COc1cc(NS(=O)(=O)c2ccc(NC(=O)COc3ccccc3C)cc2)nc(OC)n1` gave CYP2C9 inhib 90.6*, CYP2C19 activ 0.8, CYP2C9 act 0.1, CD11b adhes enh 2.2, Mac1 fbg inh -10.3 and CYP2C19 inh 19.9.
CCOC(=O)c1c(C)[nH]c(C(=O)COC(=O)c2cn(CC)c3nc(C)ccc3c2=O)c1C was read as CYP2C9 inhib 21.7, CYP2C19 activ 0.7, CYP2C9 act 0.8, CD11b adhes enh -4.7, Mac1 fbg inh -22.8 and CYP2C19 inh 30.8.
`Cc1ccc(-c2nc3ccccc3o2)cc1NC(=O)c1ccc2c(c1)OCO2` gave CYP2C9 inhib 70.1*, CYP2C19 activ 0.5, CYP2C9 act 0.3, CD11b adhes enh 149.4, Mac1 fbg inh -36.7 and CYP2C19 inh 49.7.
For CN(C)/C=N/c1c(C#N)cnn1-c1ccccc1 the results were CYP2C9 inhib -15.5, CYP2C19 activ 0.5, CYP2C9 act 1.2, CD11b adhes enh -2.4, Mac1 fbg inh -8.3 and CYP2C19 inh 46.4.
Screening CCOC(=O)c1c(-c2cccs2)csc1NC(=O)CN1CCOCC1 returned CYP2C9 inhib 73.2*, CYP2C19 activ 0.5, CYP2C9 act 0.3, CD11b adhes enh 2.1, Mac1 fbg inh -3.8 and CYP2C19 inh 45.1.
